Measurements as given in PubChem BioAssay (NCATS).
Results filed as inconclusive are left out. Activity calls are given as the source filed them. Unless noted, the call rests on the fitted dose curve; in most records, active means well fitted curve in either direction with a large enough effect (not every such curve was filed as active); inconclusive means small, poorly fitted or top-dose-only effect, or another doubt; inactive means flat fitted curve, though single readings scatter.

Experiments:
[1] = AP1 Signaling Pathway (AID 357); settings: ME-180 AP-1-bla reporter, EGF-induced, beta-lactamase ratio, 5 h; at 17.2 µM (top of the series) unless noted;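 further: ME-180 reporter cells stimulated with EGF at its EC50 level; on the % scale 0 is the no-effect control and ±100 the full control effect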
In short: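 Titration-series screen for positive or negative modulators of EC50 EGF-induced signaling in ME-180 cells carrying an AP-1-driven beta-lactamase reporter. After 5 hours at 37 degrees Celsius, CCF4 460nm/530nm emission ratio gave %Activity; AC50 values derived.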

[2] = NFAT Signaling Pathway (AID 444); settings: Jurkat NFAT-bla M1, carbachol, beta-lactamase ratio, 5 h; at 17.2 µM (top of the series) unless noted;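 further: carbachol stimulus at about its EC50 of 1 µM final; on the % scale 0 is the no-effect control and ±100 the full control effect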
In short: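 Jurkat cells carrying an NFAT-driven β-lactamase reporter and co-transfected muscarinic M1 receptor were treated with compound plus carbachol (1 uM final, an EC50 level) for 5 h at 37 °C. CCF4 loading followed for 1 h at RT; 460/530 nm ratio gave %activity.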

[3] = target: Glucocorticoid receptor (Homo sapiens) (UniProt P04150); test: GR-GFP Redistribution (AID 450;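 active means compounds whose dose series gives a full or clear partial fitted curve of increased nuclear translocation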; further: potency means the concentration at half of the fitted maximal effect); settings: U2OS GR-GFP nuclear translocation, laser cytometry, 2 h
Glucocorticoid receptor (Homo sapiens), sequence (P04150 whole entry, looked up, the tested form may be a part): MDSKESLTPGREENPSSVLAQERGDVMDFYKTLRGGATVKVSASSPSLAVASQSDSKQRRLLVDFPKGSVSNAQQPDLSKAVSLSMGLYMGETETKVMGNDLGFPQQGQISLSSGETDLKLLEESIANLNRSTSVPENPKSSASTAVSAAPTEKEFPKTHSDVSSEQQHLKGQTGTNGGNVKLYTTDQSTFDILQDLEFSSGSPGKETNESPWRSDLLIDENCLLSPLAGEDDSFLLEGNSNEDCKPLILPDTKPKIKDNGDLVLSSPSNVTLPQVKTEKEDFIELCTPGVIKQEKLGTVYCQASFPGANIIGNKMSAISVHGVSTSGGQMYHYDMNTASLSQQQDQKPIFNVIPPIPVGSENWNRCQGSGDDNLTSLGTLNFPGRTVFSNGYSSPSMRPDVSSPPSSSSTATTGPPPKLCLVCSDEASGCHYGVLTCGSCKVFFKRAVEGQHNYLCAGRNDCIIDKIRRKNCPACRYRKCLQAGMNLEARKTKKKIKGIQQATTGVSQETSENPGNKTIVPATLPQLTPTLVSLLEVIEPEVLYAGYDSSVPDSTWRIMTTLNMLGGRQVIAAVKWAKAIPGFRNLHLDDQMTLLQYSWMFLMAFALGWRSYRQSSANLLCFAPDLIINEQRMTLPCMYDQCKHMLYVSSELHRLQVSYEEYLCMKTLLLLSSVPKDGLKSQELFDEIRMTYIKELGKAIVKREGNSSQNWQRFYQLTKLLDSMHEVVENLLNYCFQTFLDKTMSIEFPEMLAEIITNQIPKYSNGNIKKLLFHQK

[4] = Stat Signaling Pathway (AID 446);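 further: ME-180 cervical cancer cells given 40 pM IL-6 alongside compound; SIE-controlled beta-lactamase reporter measured as 460/530 nm FRET emission ratio; on the % scale 0 is the no-effect control and ±100 the full control effect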
In short: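 Reporter line: ME-180 cervical carcinoma, SIE-beta-lactamase. Treatment: compound with 40 pM IL-6, 5 hrs, 37 C, in low-serum OPTI-MEM with 10 mM HEPES pH 7.3. Detection: 460/530 nm fluorescence.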

[5] = target: 3',5'-cyclic-AMP phosphodiesterase 4B (Homo sapiens) (UniProt Q07343); test: qHTS Assay for Inhibitors of PDE-IV (AID 607; active means well fitted activation curve with a large enough effect in the main read-out, with a control signal flat, not every such curve was filed as active; further: % of control where 0% means no effect)
3',5'-cyclic-AMP phosphodiesterase 4B (Homo sapiens), sequence (Q07343 whole entry, looked up): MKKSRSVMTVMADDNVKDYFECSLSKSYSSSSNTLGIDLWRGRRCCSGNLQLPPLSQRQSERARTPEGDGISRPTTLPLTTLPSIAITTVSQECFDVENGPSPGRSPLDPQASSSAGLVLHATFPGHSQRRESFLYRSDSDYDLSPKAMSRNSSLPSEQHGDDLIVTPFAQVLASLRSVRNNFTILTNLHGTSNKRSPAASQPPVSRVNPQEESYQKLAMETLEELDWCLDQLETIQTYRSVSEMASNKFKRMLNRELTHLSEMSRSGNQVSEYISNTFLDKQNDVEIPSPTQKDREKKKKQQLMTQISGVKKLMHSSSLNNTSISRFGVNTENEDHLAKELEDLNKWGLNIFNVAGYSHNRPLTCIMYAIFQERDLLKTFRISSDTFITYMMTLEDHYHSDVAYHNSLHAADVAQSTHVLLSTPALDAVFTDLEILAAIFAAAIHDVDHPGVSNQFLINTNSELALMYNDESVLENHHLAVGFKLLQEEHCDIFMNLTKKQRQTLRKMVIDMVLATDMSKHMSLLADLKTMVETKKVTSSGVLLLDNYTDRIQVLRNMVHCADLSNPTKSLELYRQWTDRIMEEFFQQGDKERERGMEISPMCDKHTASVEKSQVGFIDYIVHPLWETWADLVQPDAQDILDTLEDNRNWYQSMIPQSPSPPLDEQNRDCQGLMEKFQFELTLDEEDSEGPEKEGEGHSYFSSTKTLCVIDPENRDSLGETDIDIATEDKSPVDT
In short: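 Cell-based read-out of cAMP via a modified cyclic nucleotide-gated channel and membrane potential dye (535/590 nm) in HEK293 cells expressing PDE4 endogenously. Compounds tested up to 22.9 uM final; 100 uM RO 20-1724 reference.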

[6] = target: Guanine nucleotide-binding protein G(i) subunit alpha-1 (Homo sapiens) (UniProt P63096); test: qHTS Assay for Inhibitors of RGS12 GoLoco Motif Activity (Green Fluorophore) (AID 879; active means well fitted curve in the direction sought with a large enough effect; an effect the other way counts as inactive or inconclusive;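 further: 0% = labeled peptide with Gαi1 and full inhibition = labeled peptide alone without protein; negative values mean loss of peptide binding seen as reduced polarization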)
Guanine nucleotide-binding protein G(i) subunit alpha-1 (Homo sapiens), sequence (P63096 whole entry, looked up): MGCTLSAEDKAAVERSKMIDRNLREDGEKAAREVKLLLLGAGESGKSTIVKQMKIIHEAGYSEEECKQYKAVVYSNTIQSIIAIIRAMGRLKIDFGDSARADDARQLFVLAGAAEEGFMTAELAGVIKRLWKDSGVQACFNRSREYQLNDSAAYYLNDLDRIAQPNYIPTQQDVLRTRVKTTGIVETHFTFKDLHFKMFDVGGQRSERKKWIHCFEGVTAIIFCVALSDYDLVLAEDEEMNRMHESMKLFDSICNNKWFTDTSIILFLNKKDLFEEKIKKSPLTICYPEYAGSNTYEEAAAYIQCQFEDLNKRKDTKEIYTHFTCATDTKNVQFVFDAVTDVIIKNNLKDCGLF
In short: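 Fluorescence polarization assay: 50 nM Gαi1 with 10 nM FITC-labeled RGS12 GoLoco peptide in 10 mM Tris pH 7.5, 150 mM NaCl, 0.1 mM GDP, 0.05% NP40, 10 min at room temperature with compound.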

[7] = qHTS Assay for Identification of Small Molecule Agonists for Thrombopoietin (TPO) Signaling Pathway (AID 917; active means well fitted curve in the direction sought with a large enough effect; an effect the other way counts as inactive or inconclusive; further: on the % scale 0 is the no-effect control and ±100 the full control effect)
In short: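 Reporter: GpIIb promoter–luciferase in murine Ba/F3 expressing human TPO receptor. Pre-starved of IL-3 overnight; compounds with 26 pM TPO, 24 hrs, 37 C/5% CO2; luminescence read.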

[8] = target: Pyruvate kinase (Leishmania mexicana) (UniProt Q27686); test: qHTS Validation Assay for Inhibitors of Leishmania Mexicana Pyruvate Kinase (AID 945; active means well fitted curve in the direction sought with a large enough effect; an effect the other way counts as inactive or inconclusive;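 further: 0% = DMSO only neutral control wells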)
Pyruvate kinase (Leishmania mexicana), sequence (Q27686 2-499 E452W): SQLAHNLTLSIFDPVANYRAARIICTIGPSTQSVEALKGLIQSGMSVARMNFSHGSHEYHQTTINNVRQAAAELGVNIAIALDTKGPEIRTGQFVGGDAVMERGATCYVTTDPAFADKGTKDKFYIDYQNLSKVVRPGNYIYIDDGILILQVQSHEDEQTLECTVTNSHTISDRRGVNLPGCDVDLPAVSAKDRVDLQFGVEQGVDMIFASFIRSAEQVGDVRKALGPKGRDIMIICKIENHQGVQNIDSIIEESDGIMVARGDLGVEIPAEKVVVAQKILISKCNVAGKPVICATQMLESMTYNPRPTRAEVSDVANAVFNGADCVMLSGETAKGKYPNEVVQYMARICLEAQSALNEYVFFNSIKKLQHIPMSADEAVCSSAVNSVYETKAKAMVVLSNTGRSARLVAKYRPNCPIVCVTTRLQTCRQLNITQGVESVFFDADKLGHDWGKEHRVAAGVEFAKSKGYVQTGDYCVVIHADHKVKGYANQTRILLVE
In short: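 The enzyme is a highly purified E451W mutant of LmPYK used at 0.2 nM. It converts 0.5 mM PEP and 0.1 mM ADP over 1 h at room temperature; product ATP is quantified by luciferase luminescence relative to DMSO controls.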

[9] = target: Pyruvate kinase PKM (Homo sapiens) (UniProt P14618); test: qHTS Assay for Activators of Human Muscle Pyruvate Kinase (AID 954; active means well fitted curve in the direction sought with a large enough effect, not every such curve was filed as active;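 further: 0% = uninhibited enzyme and -100% = no enzyme or full thiadiazolimine inhibition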)
Pyruvate kinase PKM (Homo sapiens), sequence (P14618 whole entry, looked up): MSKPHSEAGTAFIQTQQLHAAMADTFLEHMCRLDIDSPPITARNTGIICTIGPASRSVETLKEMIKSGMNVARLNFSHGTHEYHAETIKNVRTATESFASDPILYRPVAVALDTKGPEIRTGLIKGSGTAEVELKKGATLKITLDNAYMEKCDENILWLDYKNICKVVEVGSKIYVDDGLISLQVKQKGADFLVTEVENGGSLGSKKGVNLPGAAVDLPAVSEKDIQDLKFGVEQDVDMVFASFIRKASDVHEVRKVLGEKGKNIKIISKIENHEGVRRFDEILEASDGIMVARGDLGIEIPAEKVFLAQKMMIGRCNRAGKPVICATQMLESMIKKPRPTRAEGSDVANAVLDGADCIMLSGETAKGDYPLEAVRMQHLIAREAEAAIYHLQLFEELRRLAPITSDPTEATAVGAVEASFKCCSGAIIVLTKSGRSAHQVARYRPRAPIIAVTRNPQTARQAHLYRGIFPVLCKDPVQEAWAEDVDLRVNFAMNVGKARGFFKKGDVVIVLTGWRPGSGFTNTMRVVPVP
In short: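 Human PKM2 activity is measured as ATP generation, detected by luciferase-coupled luminescence. The enzyme (0.1 nM) acts on 0.5 mM PEP and 0.1 mM ADP for 1 h at ambient temperature; data are normalized to uninhibited and full-inhibition wells.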

[10] = target: Alpha-galactosidase (Coffea arabica) (UniProt Q42656); test: Counterscreen for Glucocerebrosidase Inhibitors: qHTS Assay for Coffee Bean alpha-Galactosidase at pH 4.5 (AID 957; active means well fitted curve in the direction sought with a large enough effect; an effect the other way counts as inactive or inconclusive;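 further: plate controls were enzyme alone for no effect and no enzyme for full effect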)
Alpha-galactosidase (Coffea arabica), sequence (Q42656 whole entry, looked up): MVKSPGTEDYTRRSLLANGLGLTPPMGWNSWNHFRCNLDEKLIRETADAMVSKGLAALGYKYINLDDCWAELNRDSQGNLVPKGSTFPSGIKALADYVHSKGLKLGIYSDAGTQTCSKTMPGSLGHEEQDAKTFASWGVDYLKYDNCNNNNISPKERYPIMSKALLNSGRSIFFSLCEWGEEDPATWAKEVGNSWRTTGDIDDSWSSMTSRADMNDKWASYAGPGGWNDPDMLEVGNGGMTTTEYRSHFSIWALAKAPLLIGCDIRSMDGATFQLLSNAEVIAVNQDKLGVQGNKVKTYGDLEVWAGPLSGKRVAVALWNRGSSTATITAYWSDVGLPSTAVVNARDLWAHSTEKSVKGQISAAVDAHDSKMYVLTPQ
In short: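 Green coffee bean enzyme (2 nM final) was incubated with compounds (0.7 nM to 77 uM) and 4-methylumbelliferyl alpha-D-galactopyranoside (80 uM final) in 50 mM citric acid, 0.005% Tween-20, pH 4.5, 20 min at room temperature; AC50 from Hill fits.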

[11] = target: Alpha-galactosidase A (Homo sapiens) (UniProt P06280); test: Counterscreen for Glucocerebrosidase Inhibitors: qHTS Assay for Human alpha-Galactosidase at pH 4.5 (AID 992; active means well fitted curve in the direction sought with a large enough effect; an effect the other way counts as inactive or inconclusive; further: 0% is about no effect)
Alpha-galactosidase A (Homo sapiens), sequence (P06280 whole entry, looked up): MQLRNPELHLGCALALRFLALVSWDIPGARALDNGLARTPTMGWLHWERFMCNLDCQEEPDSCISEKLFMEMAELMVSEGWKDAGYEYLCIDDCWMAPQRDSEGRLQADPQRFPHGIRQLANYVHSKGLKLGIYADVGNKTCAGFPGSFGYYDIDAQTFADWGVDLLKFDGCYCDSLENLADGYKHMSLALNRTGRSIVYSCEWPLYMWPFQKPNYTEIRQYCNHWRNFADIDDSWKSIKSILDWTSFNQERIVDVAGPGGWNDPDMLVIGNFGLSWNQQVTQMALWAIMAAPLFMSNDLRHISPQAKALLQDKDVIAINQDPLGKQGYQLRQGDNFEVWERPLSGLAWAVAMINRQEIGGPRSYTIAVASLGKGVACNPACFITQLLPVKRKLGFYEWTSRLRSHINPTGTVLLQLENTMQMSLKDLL
In short: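 Quantitative HTS: compounds tested from 0.7 nM up to 77 uM against 2 nM enzyme with 80 uM 4-MU alpha-D-galactopyranoside. The 20 min room-temperature reaction is stopped with 1M NaOH/1M glycine, pH 10.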

[12] = target: alpha-glucosidase (Oryza sativa, rice) (UniProt Q653V4); test: Counterscreen for Glucocerebrosidase Inhibitors: qHTS Assay for Rice alpha-Glucosidase at pH 5.0 (AID 997; active means well fitted curve in the direction sought with a large enough effect; an effect the other way counts as inactive or inconclusive;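 further: 0% = full activity with enzyme and -100% = basal without enzyme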)
In short: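 Rice alpha-glucosidase (4 nM final) with 400 uM 4-methylumbelliferyl-alpha-D-glucopyranoside in citrate buffer pH 5.0, 20 min at room temperature, stopped at pH 10; fluorescence 365/440 nm, compounds 0.7 nM–77 uM, AC50 from Hill fits.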

[13] = target: Alpha-galactosidase (Coffea arabica) (UniProt Q42656); test: Counterscreen for Glucocerebrosidase Inhibitors: qHTS Assay for Coffee Bean alpha-Galactosidase at pH 5.9 (AID 998; active means well fitted curve in the direction sought with a large enough effect; an effect the other way counts as inactive or inconclusive;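 further: plate controls were uninhibited enzyme for no effect and no-enzyme basal signal for full effect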)
In short: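 Green coffee bean enzyme (2 nM final) was incubated with compounds (0.7 nM–77 uM) and 4-methylumbelliferyl alpha-D-galactopyranoside (80 uM) in citrate buffer pH 5.9, 20 min at room temperature. High-pH stop; fluorescence 365/440 nm; AC50 from Hill fits.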

[14] = qHTS Assay for Identification of Small Molecule Agonists for Hypoxia Response Element Signaling Pathway (AID 914; active means well fitted activation curve with a large enough effect in the signal ratio, with a control signal flat, not every such curve was filed as active; the % refers to the signal ratio; further: % of control where 0% means no effect); settings: ME-180 (cervical carcinoma) HRE-bla reporter, beta-lactamase ratio, CoCl2, 17 h; activation: hits give high values
In short: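 Cells were plated overnight, pin-dosed with compound in a titration series, co-stimulated with EC50 CoCl2 and incubated 17 hours at 37 degrees Celsius. CCF4 substrate was then loaded, and AC50 values came from the 460nm/530nm ratio.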

[15] = target: Glucocorticoid receptor (Homo sapiens) (UniProt P04150); test: GR-EFC Redistribution (AID 451; calls by dose curve; further: potency means the concentration at half of the fitted maximal effect); settings: CHO-K1 GR-EFC translocation, beta-gal luminescence, 2 h
In short: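 CHO-K1 cells stably expressing nuclear-localized β-gal enzyme acceptor and GR fused C-terminally to the enzyme donor fragment; ligand-driven nuclear translocation restores β-gal by complementation. Compounds titrated up to 46 uM final, 2 h at 37 °C; luminescence read.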

[16] = target: Mitogen-activated protein kinase 10 (Mus musculus) (UniProt Q61831); test: JNK3 AlphaScreen Assay (AID 530)
In short: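 JNK3 came from HepG2 lysates pre-activated with IL-1beta and TNF-alpha and phosphorylated biotinylated GST-cJun (1-79) at 10 uM ATP, pH 7.6, room temperature. Compounds were titrated. AlphaScreen signal used anti-phospho-cJun (Ser73) antibody.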

[17] = target: Cytochrome P450 2D6 (Homo sapiens) (UniProt P10635); test: qHTS Assay for Inhibitors and Substrates of Cytochrome P450 2D6 (AID 891; active means well fitted curve in the direction sought with a large enough effect; an effect the other way counts as inactive or inconclusive; further: potency means the concentration at half of the fitted maximal effect; nearly all actives have a fitted effect of over 60% in size)
Cytochrome P450 2D6 (Homo sapiens), sequence (P10635 whole entry, looked up): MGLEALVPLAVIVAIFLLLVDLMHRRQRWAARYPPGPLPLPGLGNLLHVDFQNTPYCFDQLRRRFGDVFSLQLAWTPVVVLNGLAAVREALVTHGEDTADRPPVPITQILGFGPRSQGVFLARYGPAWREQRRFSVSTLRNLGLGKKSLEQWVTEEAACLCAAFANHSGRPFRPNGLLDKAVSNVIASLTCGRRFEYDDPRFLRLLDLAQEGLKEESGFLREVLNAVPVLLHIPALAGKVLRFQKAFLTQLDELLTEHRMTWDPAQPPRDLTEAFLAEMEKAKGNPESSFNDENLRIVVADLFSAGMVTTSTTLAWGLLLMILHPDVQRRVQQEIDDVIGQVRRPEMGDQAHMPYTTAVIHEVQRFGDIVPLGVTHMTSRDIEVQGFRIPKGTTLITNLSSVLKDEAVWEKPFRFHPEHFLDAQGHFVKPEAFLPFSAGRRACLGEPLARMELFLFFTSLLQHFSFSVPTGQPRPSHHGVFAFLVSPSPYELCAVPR
In short: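 Human CYP2D6 (5 nM) with 30 uM Luciferin-ME EGE (at Km) in 100 mM KPO4, compound preincubated 10 min, then NADPH regeneration system for 60 min at room temperature. Luciferin read by luminescence; normalized to 1.43 uM quinidine.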

CCOC(=O)C1=C(C)OC(N)=C(C(=O)OCC)[C@@]12C(=O)N(CC(N)=O)c1ccccc12
inactive: activity change, negative = inhibition [1] 1.68% | activity change, negative = inhibition [2] 2.5% | Potency [3] > 20.6 µM

OC(c1ccc(F)cc1)C(c1ccccc1)N1CCOCC1 (configuration not stated)
inactive: activity change, negative = inhibition [1] -21.7% | activity change, negative = inhibition [2] -1.44% | Potency [3] > 20.6 µM

C=CCN1CC[C@]23c4c5ccc(O)c4O[C@@H]2C(=O)CC[C@@]3(O)[C@H]1C5
inactive: activity change, negative = inhibition [1] 3.28% [at 38 µM] | activity change, negative = inhibition [2] -0.768% [at 38 µM] | outcome [4] | outcome [5] | Potency [6] | outcome [7] | Potency [8] | outcome [9] | outcome [10] | outcome [11] | outcome [12] | outcome [13]

COCCOC(=O)C1=C(N)Oc2c(c(=O)oc3ccccc23)[C@@]12C(=O)Nc1ccccc12
inactive: activity change, negative = inhibition [1] 10.2% | activity change, negative = inhibition [2] -5.71% | outcome [4] | activation [14] -0.572%

COc1ccc(C2SCC(=O)Nc3c2c(=O)[nH]n3C2CCCCCC2)cc1 (configuration not stated)
inactive: activity change, negative = inhibition [1] -18.2% | activity change, negative = inhibition [2] 1.93% | Potency [3] > 20.6 µM

CNc1ccc2oc(C[C@@H]3O[C@@]4(CC[C@H]3C)O[C@@H]([C@@H](C)C(=O)c3ccc[nH]3)[C@@H](C)C[C@H]4C)nc2c1C(=O)O
inactive: activity change, negative = inhibition [1] 6.83% [at 38 µM] | outcome [4] | Potency [3] > 46 µM | Potency [15] > 46 µM | outcome [16] | outcome [5]
active: activity change, negative = inhibition [2] 90.4% [activator] [at 38 µM]

O=c1[nH]c(=O)n(CCc2ccccc2)c(O)c1C=NCCCn1ccnc1
inactive: activity change, negative = inhibition [1] -11% | activity change, negative = inhibition [2] -27.5% | Potency [3] > 20.6 µM

CC1CCC(C(C)C)C(OP(N)(=O)c2ccccc2)C1 (configuration not stated)
inactive: activity change, negative = inhibition [1] -1.85% | activity change, negative = inhibition [2] 16.1% | outcome [4] | Potency [3] > 20.6 µM | activation [14] -7.02%

O=C(c1ccco1)C12CN3CN(CN(C3)C1)C2
inactive: activity change, negative = inhibition [1] 4.87% | activity change, negative = inhibition [2] -11.2% | Potency [3] > 20.6 µM

CNCCc1nc(N)n[nH]1
inactive: activity change, negative = inhibition [1] 16.9% | activity change, negative = inhibition [2] -10.7% | outcome [4] | Potency [3] > 20.6 µM | activation [14] 12.1%

CN1C[C@@H](CNC(=O)OCc2ccccc2)C[C@H]2c3cccc4c3c(cn4C)C[C@@H]21
inactive: activity change, negative = inhibition [1] 29.6% [at 38 µM] | activity change, negative = inhibition [2] 0.446% [at 38 µM] | outcome [4] | Potency [15] > 46 µM | outcome [16]

O=C(CN1CCN(CCO)CC1)Nc1ccc(Cl)cc1C(=O)c1ccccc1
inactive: activity change, negative = inhibition [1] 3.2% | activity change, negative = inhibition [2] 5.95% | outcome [4] | Potency [3] > 20.6 µM | activation [14] 0.98%

COc1ccc2c(c1)[C@]13CCCC[C@@H]1[C@H](C2)N(C)CC3
inactive: activity change, negative = inhibition [1] 12% [at 38 µM] | activity change, negative = inhibition [2] -11.7% [at 38 µM] | outcome [4] | Potency [3] > 46 µM | Potency [15] > 46 µM | outcome [5] | Potency [6] | Potency [8] | outcome [9] | outcome [10] | outcome [11] | outcome [12] | outcome [13]
active: Potency [17] 2.51 µM
